Screening data as filed in PubChem BioAssay.
NTR1 ag – activates human neurotensin receptor 1. P30989. NTR1-U2OS beta-arrestin-GFP spot imaging, agonist mode. activation, % at 20 µM. 330,000 compounds, 0.17% hits. AID 493036;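 active means activation at or above 40% of the spot to cytoplasm intensity ratio, with at least 20 cells analyzed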
HTR2A ag – activates the mouse 5-HT2A serotonin receptor; P35363; CHO-K1 mHTR2A beta-arrestin complementation, luminescence; percent of 30 µM serotonin response; activation, % at 7.6 µM; 360,000 compounds, 0.66% hits; AID 624169;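 active means activation above a run cutoff, the mean activation of all tested compounds plus 3 SD, cut at about 14% in these data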
Target sequence (P35363 whole entry, looked up): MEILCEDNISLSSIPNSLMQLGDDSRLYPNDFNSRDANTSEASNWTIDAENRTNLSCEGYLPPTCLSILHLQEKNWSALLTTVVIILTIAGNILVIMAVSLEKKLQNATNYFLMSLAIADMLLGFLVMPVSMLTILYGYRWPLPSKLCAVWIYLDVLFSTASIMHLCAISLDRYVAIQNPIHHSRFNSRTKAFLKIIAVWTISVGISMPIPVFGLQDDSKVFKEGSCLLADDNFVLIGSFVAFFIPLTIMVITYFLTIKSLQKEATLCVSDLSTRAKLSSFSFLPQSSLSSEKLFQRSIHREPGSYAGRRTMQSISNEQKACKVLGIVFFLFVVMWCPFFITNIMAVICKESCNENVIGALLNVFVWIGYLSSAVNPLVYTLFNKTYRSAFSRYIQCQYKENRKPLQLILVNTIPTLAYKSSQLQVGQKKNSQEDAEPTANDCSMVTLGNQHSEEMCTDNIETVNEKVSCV
Granule exo inh – blocks lytic granule exocytosis. TALL-104 LAMP-1 surface exposure, flow cytometry; cells stimulated with thapsigargin and PMA. inhibition, % at 10 µM. 360,000 compounds, 0.66% hits. AID 651702;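 active means inhibition above about 55%, limit read from the data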
ABHD5-PLIN5 inh – blocks binding of human ABHD5 to perilipin-5; Q00G26+Q8WTS1; Split G. princeps luciferase complementation, luminescence, 4 h; inhibition, % at 4 µM; 360,000 compounds, 0.78% hits; AID 602281;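 active means inhibition above the mean inhibition across every tested compound plus 3 SD, cut at about 22% in these data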
B2AR ag – agonists of human beta-2 adrenergic receptor inducing internalization; P07550; Am2.2-beta2AR cells, FAP receptor internalization, flow cytometry; response, % (concentration not given with the values); 340,000 compounds, 0.43% hits;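 active means response above a set limit, near 3 SD of response in nonfluorescent compounds, cut at about 42% in these data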
ABHD5-PLIN5 conf – ABHD5-PLIN5 interaction inhibition, confirmed; 2,200 compounds, 67% hits; biochemical ABHD5-PLIN5 interaction, luminescence; inhibition, % at 4 µM; shares compounds with ABHD5-PLIN5 inh; AID 651612; in the data active means inhibition above about 23%
HNF4 split-luc – counter-screen for ABHD5-PLIN5 inhibitors: HNF4 split-luciferase; shares compounds with ABHD5-PLIN5 inh; HNF4 dimerization, luminescence, biochemical; 2,200 compounds, 77% hits; inhibition, % at 4 µM; AID 651674;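 active means mean inhibition across replicate wells exceeding the computed hit threshold, cut at about 13% in these data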;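 further: light from luciferase halves that rejoin when HNF4 fusion proteins dimerize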
Large screens that a line does not name were inactive (follow-up assays come after a bar, where shown); ! = not active in a repeat. Sampled rows, rich in hits. Any-hit rate of the full collection: about 2.3%.

CCOC(=O)c1cc([N+](=O)[O-])cc([N+](=O)[O-])c1Sc1ncnc2nc[nH]c12	ABHD5-PLIN5 inh 38 (no result: NTR1 ag) | ABHD5-PLIN5 conf 62 | HNF4 split-luc 102
CC(C)(C)NC(=O)C(c1cccc2ccccc12)n1c(=O)c(-c2ccccc2)nc2ccccc21 (configuration not stated)	none (no result: NTR1 ag, B2AR ag)
CCCCCNC(=O)C(c1ccc(C(F)(F)F)cc1)n1c(=O)c(-c2ccco2)nc2ccccc21 (configuration not stated)	ABHD5-PLIN5 inh 83 (no result: NTR1 ag, B2AR ag) | ABHD5-PLIN5 conf 47 | HNF4 split-luc inactive
CCOC(=O)C1CCCN(C(=O)c2cc(Nc3ccc(OC)cc3)nc3ccccc23)C1 (configuration not stated)	ABHD5-PLIN5 inh 28.6 | ABHD5-PLIN5 conf 42.3
CCOC(=O)c1ccc(NC(=O)CSc2nnc(CNC(=O)c3ccccc3F)o2)cc1	none
CC(C)C(Cl)=NOC(=O)Nc1ccc(S(N)(=O)=O)cc1	ABHD5-PLIN5 inh 29 (no result: NTR1 ag) | ABHD5-PLIN5 conf 69 | HNF4 split-luc 87
COc1ccc(/C=C/C(=O)c2cc(F)ccc2OC(=O)c2ccccc2OC)cc1OC	ABHD5-PLIN5 inh 63 (no result: NTR1 ag) | ABHD5-PLIN5 conf 78 | HNF4 split-luc 60
CCOC(=O)COc1ccc(Br)cc1/C=C/c1[nH]c(=O)[nH]c(=O)c1[N+](=O)[O-]	ABHD5-PLIN5 inh 65 | ABHD5-PLIN5 conf 76 | HNF4 split-luc 85
O=C(COC(=O)c1cc(=O)[nH]c2ccccc12)NCc1ccc(Cl)cc1	none
CCCCOC(=O)/C=C\C(=O)OCCCC	none
CCCCC1Cc2[nH][nH]c(=O)c2C(c2ccc(Cl)cc2)O1 (configuration not stated)	ABHD5-PLIN5 inh 28 (no result: NTR1 ag, B2AR ag) | ABHD5-PLIN5 conf inactive | HNF4 split-luc 25
CNC(=O)Nc1cc(NC(=O)NC)cc(C(F)(F)F)c1	none
CN(C)CCOC1(Cc2ccc(F)cc2)CCC(C(C)(C)C)CC1 (configuration not stated)	ABHD5-PLIN5 inh 25.2 (no result: NTR1 ag) | ABHD5-PLIN5 conf 32.7 | HNF4 split-luc inactive
COc1ccc(C(=O)CN2C(=O)c3ccccc3C2=O)cc1	none
CCOC(=O)[C@]12CCC=C1N(Cc1ccc(Cl)cc1Cl)C(=O)[C@H](CC(=O)N1CCCC1)C2	none (no result: NTR1 ag, B2AR ag)
COc1ccc(CN([C@H](CO)CC(C)C)S(=O)(=O)N(Cc2ccccc2)[C@H](CO)CC(C)C)cc1	none
CC(C)(C)NC(=O)C(c1ccc(C#N)cc1)n1c(=O)c(-c2ccco2)nc2ccccc21 (configuration not stated)	ABHD5-PLIN5 inh 75.4 (no result: NTR1 ag, B2AR ag) | ABHD5-PLIN5 conf 77.4 | HNF4 split-luc 26.2
C=C1C(=O)[C@]23C[C@H]1CC[C@H]2[C@]1(C)[C@@H](OC(C)=O)CC[C@@](C)(C(=O)O)[C@H]1C[C@@H]3OC(C)=O	none (no result: NTR1 ag, B2AR ag)
CC(Sc1nnc(-c2ccncc2)n1C)C(=O)Nc1ccc(N2CCOCC2)cc1 (configuration not stated)	none
O=c1[nH][nH]c2c1[C@H](c1ccc(F)cc1)O[C@H](CCc1ccccc1)C2	ABHD5-PLIN5 inh 27 (no result: NTR1 ag, B2AR ag) | ABHD5-PLIN5 conf inactive | HNF4 split-luc 36
Cc1cccc(/C=C(\c2nc3ccccc3[nH]2)S(=O)(=O)c2ccccc2)c1	ABHD5-PLIN5 inh 42 (no result: NTR1 ag) | ABHD5-PLIN5 conf 84 | HNF4 split-luc 68
Cc1cccc(/C=C/C(=O)c2ccc(NC3=NCCCS3)cc2)c1	ABHD5-PLIN5 inh 52 | ABHD5-PLIN5 conf 79 | HNF4 split-luc 61
CCOC(=O)c1c(-c2ccc(C)o2)csc1NC(=O)CSc1ncn[nH]1	ABHD5-PLIN5 inh 44 | ABHD5-PLIN5 conf inactive | HNF4 split-luc 52
O=[N+]([O-])c1ccc(N2CCc3ccccc3C2)nc1	ABHD5-PLIN5 inh 33 | ABHD5-PLIN5 conf inactive | HNF4 split-luc 20
Cc1c(C(=O)CN2CCN(c3ccccc3)CC2)c2ccccc2n1C	none
O=C(NCc1ccccc1)C(CCc1ccccc1)n1c(=O)c(-c2ccccc2)nc2ccccc21 (configuration not stated)	ABHD5-PLIN5 inh 38 (no result: NTR1 ag, B2AR ag) | ABHD5-PLIN5 conf 41 | HNF4 split-luc 28
CC(=O)Oc1ccc2c(c1)CCC1C2CCC2(C)C(OC(C)=O)CCC12 (configuration not stated)	none (no result: NTR1 ag)
Cc1ccc(NC(=O)c2sc3nc[nH]c(=O)c3c2C)c(C)c1	none
Cc1ccc(-n2nc3c(N4CCC(C(=O)NCc5ccccc5C)CC4)nnc(C)c3c2C)cc1	none
C=CCN1C(=O)c2ccc(C(=O)OCC(=O)N(CC)c3c(N)n(Cc4ccccc4)c(=O)[nH]c3=O)cc2C1=O	none (no result: NTR1 ag)
CC(=O)N1CCN(S(=O)(=O)c2cccc(C(=O)NC3CCCC(C)C3C)c2)CC1 (configuration not stated)	none (no result: NTR1 ag, B2AR ag)
Oc1ccc(N=Nc2ccccc2)o1	ABHD5-PLIN5 inh 41 | ABHD5-PLIN5 conf 66 | HNF4 split-luc 68
O=C(NC1CCCCC1)C(c1ccccc1)n1c(=O)c(-c2ccco2)nc2ccccc21 (configuration not stated)	ABHD5-PLIN5 inh 86 (no result: NTR1 ag, B2AR ag) | ABHD5-PLIN5 conf 97 | HNF4 split-luc 54
O=C(Cn1sc2ccccc2c1=O)Nc1ccc(Cl)cc1	ABHD5-PLIN5 inh 62.2 (no result: NTR1 ag, B2AR ag) | ABHD5-PLIN5 conf 83.1 | HNF4 split-luc 118.2
CC1(C)CC(=O)/C(=C\c2cccc([N+](=O)[O-])c2)C(C)(C)N1	ABHD5-PLIN5 inh 26.2 | ABHD5-PLIN5 conf 36.9 | HNF4 split-luc 44.4
Cc1ccc(OCCNc2cc(N3CCN(CCO)CC3)ccc2[N+](=O)[O-])cc1C	ABHD5-PLIN5 inh 31 | ABHD5-PLIN5 conf inactive | HNF4 split-luc 14
Cc1ccc(/C=C2\C(=O)Nc3ccccc32)o1	ABHD5-PLIN5 inh 24.4 | ABHD5-PLIN5 conf inactive | HNF4 split-luc 39.7
COc1cccc(C(C)(O)c2nc(-c3ccc4ccccc4c3)cs2)c1 (configuration not stated)	none (no result: NTR1 ag, B2AR ag)
Cc1cccc(C)c1NC(=O)C(c1ccnc2ccccc12)n1c(=O)c(-c2ccco2)nc2ccccc21 (configuration not stated)	ABHD5-PLIN5 inh 45 (no result: NTR1 ag, B2AR ag) | ABHD5-PLIN5 conf 52 | HNF4 split-luc 13
Cc1cccc(C)c1NC(=O)C(c1ccccc1F)n1c(=O)c(-c2cc3ccccc3[nH]2)nc2ccccc21 (configuration not stated)	none (no result: NTR1 ag, B2AR ag)
CC(=O)Nc1ccc(CN2CCCCCC2)cc1	none
C=C1C(=O)c2sccc2C(c2ccc(OC)c(OC)c2)C1COC(C)=O (configuration not stated)	ABHD5-PLIN5 inh 79, B2AR ag 102 (no result: NTR1 ag) | ABHD5-PLIN5 conf 95 | HNF4 split-luc 108
CC1CCCCN1C(=O)COC(=O)CSc1ccc(C(N)=O)cc1[N+](=O)[O-] (configuration not stated)	none (no result: NTR1 ag)
CSc1ccc(Cl)c(C(=O)NCc2ccco2)c1	none
CCC(=O)OCOc1ccc(/C=C2/CCC(CN(C)C)C2=O)cc1 (configuration not stated)	ABHD5-PLIN5 inh 50.9 (no result: NTR1 ag) | ABHD5-PLIN5 conf 95.4 | HNF4 split-luc 108.8
C#CCOCCOCCOCCNc1nc(N2CCN(C(=O)CCCCCCCCCCNC(=O)[C@H]([C@@H](C)CC)n3cc(CCCCN=C(N)N)nn3)CC2)nc(N2CCN(C(=O)CCCCCCCCCCNC(=O)[C@H](CCCCN)n3cc(C)nn3)CC2)n1	none (no result: HTR2A ag, Granule exo inh, ABHD5-PLIN5 inh, B2AR ag)
